According to paper PMC5540273 (PLoS ONE, 2017):

How the values were obtained:
Conditions in all cases: concentration: 1 μM, replicates: in singlicate; n = 1
CSNK1G1 = test system: CSNK1G1
CSNK1G2 = test system: CSNK1G2
CSNK1G3 = test system: CSNK1G3
CSNK2A1 = test system: CSNK2A1
CSNK2A2 = test system: CSNK2A2
CTK = test system: T1, CTK
T1 construct: gene MATK

DAPK1 = test system: DAPK1
DAPK2 = test system: DAPK2
DAPK3 = test system: DAPK3
DCAMKL1 = test system: T2, DCAMKL1
T2 construct: gene DCLK1

DCAMKL2 = test system: T3, DCAMKL2
T3 construct: gene DCLK2

DCAMKL3 = test system: T4, DCAMKL3
T4 construct: gene DCLK3

DDR1 = test system: DDR1
DDR2 = test system: DDR2
DLK = test system: T5, DLK
T5 construct: gene MAP3K12

DMPK2 = test system: T6, DMPK2
T6 construct: gene CDC42BPG

DMPK = test system: DMPK
DRAK1 = test system: T7, DRAK1
T7 construct: gene STK17A

DRAK2 = test system: T8, DRAK2
T8 construct: gene STK17B

DYRK1A = test system: DYRK1A
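Note: KINOMEscan kinase panel screen.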

SMILES | %Inh (CSNK1G1) [%] | %Inh (CSNK1G2) [%] | %Inh (CSNK1G3) [%] | %Inh (CSNK2A1) [%] | %Inh (CSNK2A2) [%] | %Inh (CTK) [%] | %Inh (DAPK1) [%] | %Inh (DAPK2) [%] | %Inh (DAPK3) [%] | %Inh (DCAMKL1) [%] | %Inh (DCAMKL2) [%] | %Inh (DCAMKL3) [%] | %Inh (DDR1) [%] | %Inh (DDR2) [%] | %Inh (DLK) [%] | %Inh (DMPK2) [%] | %Inh (DMPK) [%] | %Inh (DRAK1) [%] | %Inh (DRAK2) [%] | %Inh (DYRK1A) [%]
CC(C)c1nc(-c2cccc(NS(=O)(=O)c3c(F)cccc3F)c2F)c(-c2ccnc(Nc3ccc(N4CCOCC4)nc3)n2)s1 [GSK2008607] | 21 | 0 | 6 | 7 | 32 | 55 | 2 | 1 | 34 | 57 | 46 | 82 | 99.3 | 88 | 93.2 | 20 | 0 | 0 | 0 | 0
CC(C)(C)c1ccc2nccc(Nc3cccc(O)c3)c2c1 [GW856795] | 36 | 0 | 0 | 0 | 0 | 0 | 16 | 0 | 0 | 14 | 0 | 0 | 62 | 47 | 16 | 0 | 3 | 5 | 1 | 0
Cn1cc(-c2ccc3c(c2)CCN3C(=O)Cc2cccc(Cl)c2)c2c(N)ncnc21 [GSK2606590] | 31 | 0 | 29 | 8 | 30 | 0 | 1 | 5 | 0 | 12 | 19 | 0 | 99.5 | 57 | 51 | 53 | 0 | 0 | 0 | 11
O=C(NC1CCN(c2ccnc(Nc3ccc(F)cc3)n2)C1)c1cc2ccccc2s1 (stereo not drawn) [GSK1379716] | 20 | 0 | 24 | 0 | 12 | 0 | 19 | 15 | 5 | 18 | 9 | 7 | 0 | 32 | 32 | 0 | 0 | 7 | 0 | 7
Oc1cc(Nc2ccnc3cc(I)ccc23)ccc1F [GW552771] | 0 | 0 | 0 | 23 | 0 | 6 | 0 | 0 | 30 | 0 | 0 | 0 | 14 | 19 | 32 | 0 | 0 | 0 | 6 | 36
c1ccc(Oc2ccc(Nc3ccnc4cc(-c5ccc(CNCCN6CCOCC6)o5)ccc34)cc2)nc1 [GW567145] | 2 | 0 | 13 | 0 | 18 | 0 | 0 | 2 | 18 | 20 | 0 | 0 | 0 | 50 | 49 | 0 | 0 | 2 | 54 | 0
CN(c1ccc(NC(=O)Nc2cc(C(F)(F)F)ccc2F)cc1)c1ccnc(Nc2ccc(S(N)(=O)=O)cc2)n1 [GW809893] | 5 | 0 | 18 | 13 | 0 | 23 | 0 | 0 | 0 | 3 | 2 | 6 | 97.6 | 93.9 | 14 | 9 | 0 | 0 | 18 | 17
O=C(Nc1cccc(-c2nn3ccccc3c2-c2ccnc(Nc3cccc(C(F)(F)F)c3)n2)c1)c1c(F)cccc1F [GSK292658] | 0 | 0 | 8 | 7 | 2 | 14 | 0 | 0 | 0 | 49 | 0 | 0 | 99.3 | 50 | 2 | 49 | 0 | 0 | 0 | 9
NCCCC(NC(=O)c1cc(Br)c(-c2ccnc3[nH]ccc23)s1)c1ccccc1.O=C(O)C(F)(F)F.O=C(O)C(F)(F)F (stereo not drawn) [GSK1287544] | 57 | 97.2 | 94.8 | 27 | 20 | 0 | 0 | 0 | 0 | 8 | 3 | 0 | 0 | 2 | 17 | 94.2 | 28 | 61 | 0 | 48
Cl.Cl.NCC(NCc1ccc(-c2ccnc3[nH]ccc23)s1)c1ccccc1 (stereo not drawn) [GSK1321565] | 0 | 0 | 33 | 39 | 37 | 0 | 67 | 32 | 71 | 21 | 0 | 0 | 0 | 34 | 0 | 25 | 81 | 75 | 6 | 38
COc1cc(Nc2nccc(N3CCC(NC(=O)c4cc5ccccc5s4)C3)n2)cc(OC)c1OC (stereo not drawn) [GSK1379760] | 9 | 13 | 8 | 27 | 0 | 0 | 54 | 20 | 1 | 13 | 14 | 0 | 0 | 39 | 31 | 5 | 0 | 0 | 0 | 0
Cc1ccc(C)c(NC(=O)NC2CCN(c3ccnc(Nc4ccc(F)cc4)n3)C2)c1 (stereo not drawn) [GSK1379720] | 0 | 15 | 12 | 0 | 0 | 0 | 0 | 0 | 0 | 6 | 0 | 3 | 0 | 25 | 0 | 0 | 0 | 10 | 0 | 10
CCCCc1nn2ncccc2c1-c1ccnc(Nc2ccc(N3CCN(C)CC3)cc2)n1 [GW684941] | 0 | 0 | 0 | 0 | 7 | 13 | 0 | 0 | 17 | 17 | 25 | 2 | 100 | 96.2 | 47 | 50 | 0 | 5 | 0 | 17
Nc1n[nH]c2cnc(-c3ccccc3)cc12 [SB-642124] | 4 | 0 | 3 | 21 | 27 | 0 | 24 | 0 | 27 | 13 | 0 | 10 | 2 | 18 | 19 | 0 | 31 | 44 | 0 | 91.4
CSc1cccc2c(-c3ccncn3)c(-c3ccc(F)cc3)nn12 [GW514786] | 3 | 10 | 21 | 0 | 13 | 0 | 0 | 0 | 0 | 5 | 20 | 0 | 78 | 63 | 24 | 59 | 13 | 0 | 0 | 18
Nc1ncc(-c2ccc3nccc(-c4ccncc4)c3c2)cc1S(=O)(=O)N1CCOCC1 [GSK1627798] | 0 | 0 | 8 | 5 | 1 | 0 | 0 | 2 | 9 | 0 | 22 | 0 | 0 | 0 | 32 | 0 | 0 | 0 | 0 | 28
COc1ccc(Nc2nccc(NCCNC(=O)c3cc4ccccc4s3)n2)cc1 [GSK1379896] | 54 | 0 | 27 | 0 | 15 | 0 | 4 | 2 | 0 | 10 | 0 | 0 | 0 | 15 | 0 | 0 | 0 | 0 | 0 | 0
c1ccc(-c2cnc3nccnn23)cc1 [AH20685] | 0 | 5 | 0 | 0 | 0 | 0 | 0 | 0 | 0 | 0 | 27 | 0 | 0 | 24 | 20 | 0 | 0 | 0 | 0 | 42
